Measurements from PubChem BioAssay (Tox21).
Results filed as inconclusive are left out. Where a structure was tested more than once in an assay, its records may differ in their call. Activity calls are given as the source filed them. Unless noted, calls follow the shape of the dose curve; as a rule, active = well fitted curve in the direction sought with a large enough effect in the repeat runs; inconclusive = weak or mixed curves; inactive = no such curve, though single readings can be large; an effect the other way counts as inactive or inconclusive.

How the values were obtained:
[1] = qHTS assay to identify small molecule agonists of H2AX - cell viability counter screen (AID 1224847; calls by dose curve; also: nearly all actives have a fitted effect of over 30% in size; also: potency is read from the fitted curve at half-maximal effect;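 as to activity change, negative = cytotoxicity: wild-type CHO-K1 cells; top concentration of the series differs between compounds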); conditions: CHO-K1 viability, CellTiter-Glo luminescence, 3 h; series mostly up to 154 µM
Outline: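 For this counter screen, overnight-attached CHO-K1 cells received test compounds (15 concentrations, 0.76% DMSO final); 3 hr later at 37C, CellTiter-Glo reagent was added and luminescence recorded after 30 min at room temperature.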

[2] = qHTS RealTime-Glo MT Cell Viability Assay in HepG2 cells - 24 hour (AID 1224867); conditions: RealTime-Glo luminescence; series mostly up to 76.8 µM; also: nearly all actives have a fitted effect of over 50% in size; also: potency is read from the fitted curve at half-maximal effect
Outline: (§1)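 HepG2 cells (600/well) were dispensed with RealTime-Glo reagents, incubated 5 h at 37 °C, then treated with compounds in DMSO for up to 40 h. Nonlytic NanoLuc luminescence reflecting viable cells was read at each stated time point.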

[3] = A CellTox Green Cytotoxicity Assay to monitor cytotoxicity in HEK293 cells - 0 hour (AID 1224869); conditions: CellTox Green fluorescence; series mostly up to 76.8 µM; also: nearly all actives have a fitted effect of over 50% in size
Outline: (§2)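 Cytotoxicity was tracked continuously in HEK293 cells by a DNA-binding dye excluded from viable cells. Compounds were transferred in DMSO 5 h after seeding; fluorescence was recorded at intervals up to 40 h.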

[4] = qHTS RealTime-Glo MT Cell Viability Assay in HepG2 cells - 40 hour (AID 1224870); conditions: RealTime-Glo luminescence; series mostly up to 76.8 µM; also: nearly all actives have a fitted effect of over 50% in size; also: potency is read from the fitted curve at half-maximal effect
Outline: (§3)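 Real-time viability: cells seeded at 600 per well together with NanoLuc and cell-permeant prosubstrate, compounds added after 5 h incubation. Luminescence tracked at 0, 8, 16, 24, 32 and 40 h of exposure.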

[5] = A CellTox Green Cytotoxicity Assay to monitor cytotoxicity in HEK293 cells - 40 hour (AID 1224871); conditions: CellTox Green fluorescence; series mostly up to 76.8 µM; also: nearly all actives have a fitted effect of over 45% in size; also: potency is read from the fitted curve at half-maximal effect
Outline: as §2

[6] = qHTS RealTime-Glo MT Cell Viability Assay in HEK293 cells - 16 hour (AID 1224872); conditions: RealTime-Glo luminescence; series mostly up to 76.8 µM; also: nearly all actives have a fitted effect of over 50% in size; also: potency is read from the fitted curve at half-maximal effect; as to activity change, negative = cytotoxicity: top concentration of the series differs between compounds
Outline: (§4)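 HEK293 cells seeded with NanoLuc/prosubstrate reagent, rested 5 h at 37 C, then dosed and kept at 37 C up to 40 h. Nonlytic real-time luminescence from viable cells read at 0, 8, 16, 24, 32 and 40 h.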

[7] = qHTS RealTime-Glo MT Cell Viability Assay in HepG2 cells - 8 hour (AID 1224873); conditions: RealTime-Glo luminescence; series mostly up to 76.8 µM; also: nearly all actives have a fitted effect of over 55% in size; also: potency is read from the fitted curve at half-maximal effect
Outline: as §3

[8] = A CellTox Green Cytotoxicity Assay to monitor cytotoxicity in HepG2 cells - 16 hour (AID 1224876); conditions: CellTox Green fluorescence; series mostly up to 76.8 µM; also: nearly all actives have a fitted effect of over 45% in size; also: potency is read from the fitted curve at half-maximal effect
Outline: (§5)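 Real-time, homogeneous cytotoxicity readout: dead-cell DNA staining by CellTox Green in HepG2 monolayers, fluorescence measured at timed intervals up to 40 h of continuous compound exposure.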

[9] = qHTS RealTime-Glo MT Cell Viability Assay in HepG2 cells - 32 hour (AID 1224877); conditions: RealTime-Glo luminescence; series mostly up to 76.8 µM; also: nearly all actives have a fitted effect of over 55% in size; also: potency is read from the fitted curve at half-maximal effect
Outline: as §1

[10] = A CellTox Green Cytotoxicity Assay to monitor cytotoxicity in HepG2 cells - 24 hour (AID 1224878); conditions: CellTox Green fluorescence; series mostly up to 76.8 µM; also: nearly all actives have a fitted effect of over 45% in size; also: potency is read from the fitted curve at half-maximal effect
Outline: as §5

[11] = A CellTox Green Cytotoxicity Assay to monitor cytotoxicity in HepG2 cells - 40 hour (AID 1224879); conditions: CellTox Green fluorescence; series mostly up to 76.8 µM; also: nearly all actives have a fitted effect of over 40% in size; also: potency is read from the fitted curve at half-maximal effect
Outline: as §5

[12] = qHTS RealTime-Glo MT Cell Viability Assay in HEK293 cells - 0 hour (AID 1224880); conditions: RealTime-Glo luminescence; series mostly up to 76.8 µM; also: top concentration of the series differs between compounds; nearly all actives have a fitted effect of over 45% in size
Outline: (§6)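 Nonlytic bioluminescent viability monitoring. HEK293 at 600 cells/well with reagent; 5 h settle; compound transfer by pintool; plates held at 37 C and read at set time points.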

[13] = A CellTox Green Cytotoxicity Assay to monitor cytotoxicity in HEK293 cells - 32 hour (AID 1224881); conditions: CellTox Green fluorescence; series mostly up to 76.8 µM; also: nearly all actives have a fitted effect of over 40% in size; also: potency is read from the fitted curve at half-maximal effect
Outline: as §2

[14] = qHTS assay to identify small molecule antagonists of the estrogen related receptor (ERR) signaling pathway from Tox21 library (AID 1224848); conditions: ERR reporter cell line, luciferase antagonist mode, 18 h; series mostly up to 92.4 µM; also: nearly all actives have a fitted effect of over 50% in size; also: potency is read from the fitted curve at half-maximal effect
Outline: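 Reading was by luminescence 30 min after ONE-Glo addition. Before that, ERR cells at 2,000 per well had rested 6 h at 37 C/5% CO2 and then received pin-tooled compounds in DMSO for 18 h at 37 C.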

[15] = qHTS assay to identify small molecule agonists of the estrogen related receptor (ERR) signaling pathway from Tox21 library (AID 1224849; calls by dose curve; also: nearly all actives have a fitted effect of over 15% in size); conditions: ERR reporter cell line, ONE-Glo luciferase, 18 h; at 92.4 µM (top of the series) unless noted
Outline: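 Agonist signal is luciferase luminescence from an ERR reporter cell line treated 18 h at 37 C with DMSO-dissolved compounds, read 30 min after ONE-Glo addition at room temperature.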

[16] = qHTS RealTime-Glo MT Cell Viability Assay in HEK293 cells - 32 hour (AID 1224868); conditions: RealTime-Glo luminescence; series mostly up to 76.8 µM; also: nearly all actives have a fitted effect of over 50% in size; also: potency is read from the fitted curve at half-maximal effect; as to activity change, negative = cytotoxic: top concentration of the series differs between compounds
Outline: as §4

[17] = qHTS RealTime-Glo MT Cell Viability Assay in HEK293 cells - 40 hour (AID 1224874); conditions: RealTime-Glo luminescence; max response: stronger effect = lower value; also: nearly all actives have a fitted effect of over 50% in size; also: potency is read from the fitted curve at half-maximal effect
Outline: as §6

[18] = A CellTox Green Cytotoxicity Assay to monitor cytotoxicity in HEK293 cells - 24 hour (AID 1224875); conditions: CellTox Green fluorescence; series mostly up to 76.8 µM; also: nearly all actives have a fitted effect of over 45% in size; also: potency is read from the fitted curve at half-maximal effect
Outline: as §2
% is scaled to controls: 0 for no effect and ±100 for the full control effect.

CN(C)CCOC(c1ccccc1)c1ccccc1 (tested in a mixture with another compound)
inactive: Potency [1] | Potency [2] | Potency [3] | Potency [4] | Potency [5] | Potency [6] | Potency [7] | Potency [8] | Potency [9] | Potency [10] | Potency [11] | Potency [12] | Potency [13]

O=C1NCN(c2ccccc2)C12CCN(CCCC(c1ccc(F)cc1)c1ccc(F)cc1)CC2
active: Potency [1] 49.2 µM | Potency [14] 21.1 µM | Potency [2] 6.74 µM | Potency [16] 19 µM | Potency [4] 6.74 µM | Potency [5] 23.9 µM | Potency [6] 19 µM | Potency [7] 10.7 µM | Potency [17] 19 µM | Potency [8] 9.52 µM | Potency [9] 6.01 µM | Potency [10] 7.56 µM | Potency [11] 6.74 µM | Potency [13] 23.9 µM
inactive: activity change, positive = activation [15] -32.9% [at 42.5 µM] | Potency [3]

CSc1c(Cl)c(Cl)c(Cl)c(Cl)c1Cl
active: Potency [5] 48.7 µM | Potency [8] 48.7 µM
inactive: Potency [1] | Potency [2] | Potency [3] | Potency [4] | Potency [7] | max response [17] -20.6% | Potency [9] | Potency [12]

CC(C)(C)CC(C)(C)c1ccccc1O
inactive: activity change, positive = activation [15] 1.59% | Potency [2] | Potency [3] | Potency [4] | Potency [7] | Potency [9]
active: Potency [1] 90.3 µM | Potency [5] 39.1 µM | Potency [6] 39.1 µM | Potency [18] 39.1 µM | Potency [8] 24.7 µM | Potency [10] 27.7 µM | Potency [11] 34.9 µM | Potency [13] 43.9 µM

CN(C)CCCN1c2ccccc2CCc2ccccc21
active: Potency [17] 54.9 µM | Potency [10] 49 µM | Potency [11] 54.9 µM
43.6 µM (active) and inactive: Potency [5]
inactive: Potency [1] | Potency [2] | Potency [16] | Potency [3] | Potency [6] | Potency [7] | Potency [18] | Potency [9] | Potency [13]

C=CCCCCCCC=C
inactive: Potency [1] | Potency [2] | Potency [3] | Potency [4] | Potency [5] | Potency [6] | max response [17] 0.211% | Potency [18] | Potency [8] | Potency [9] | Potency [10] | Potency [11] | Potency [12] | Potency [13]

CCN(CC)CCOC(=O)C1(C2CCCCC2)CCCCC1
active: Potency [1] 49.2 µM | Potency [5] 23.9 µM | Potency [6] 21.3 µM | Potency [18] 23.9 µM | Potency [8] 23.9 µM | Potency [10] 23.9 µM | Potency [13] 23.9 µM
inactive: Potency [2] | Potency [3] | Potency [4] | Potency [7] | Potency [9]

c1cc(OCC2CO2)cc(OCC2CO2)c1 (stereo unspecified)
inactive: Potency [1] | Potency [2] | Potency [3] | Potency [5] | Potency [7] | Potency [18] | Potency [8] | Potency [12] | Potency [13]
active: Potency [16] 17.2 µM | Potency [17] 12.2 µM

O=C1OC(OC(=O)c2cccnc2Nc2cccc(C(F)(F)F)c2)c2ccccc21 (stereo unspecified)
inactive: Potency [1] | Potency [14] | activity change, positive = activation [15] -0.557% [at 42.5 µM] | Potency [2] | Potency [16] | Potency [3] | Potency [4] | Potency [5] | Potency [6] | Potency [7] | max response [17] -1.07% | Potency [8] | Potency [9] | Potency [10] | Potency [11] | Potency [12] | Potency [13]

COc1cc(C(C)C)c2c(c1)S(=O)(=O)N(COc1cc(=O)n3cccc(OCCN4CCCCC4)c3n1)C2=O
inactive: activity change, negative = cytotoxicity [2] -8.66% [at 15.8 µM] | cytotoxicity [3] -2.82% [at 15.8 µM] | activity change, negative = cytotoxic [4] -2.06% [at 15.8 µM] | activity change, negative = cytotoxicity [6] 3.24% [at 15.8 µM] | cytotoxicity increase [8] 19.8% [at 15.8 µM] | activity change, negative = cytotoxic [9] -2.94% [at 15.8 µM] | activity change, negative = cytotoxicity [12] -4.74% [at 15.8 µM] | cytotoxicity increase [13] 5.59% [at 15.8 µM]
active: Potency [1] 24 µM

CN(C)c1ccc(N=NS(=O)(=O)O)cc1
active: Potency [1] 40.1 µM | Potency [6] 14.5 µM
inactive: Potency [2] | Potency [3] | Potency [4] | Potency [5] | max response [17] -17.2% | Potency [18] | Potency [8] | Potency [9] | Potency [10] | Potency [12] | Potency [13]

CC(C)(c1cc(Br)c(OCCO)c(Br)c1)c1cc(Br)c(OCCO)c(Br)c1
inactive: activity change, positive = activation [15] -67.7% | Potency [3] | Potency [7] | Potency [18] | Potency [8] | Potency [10] | Potency [12] | Potency [13]
active: Potency [1] 87.8 µM | Potency [14] 11.9 µM | Potency [16] 13.5 µM | Potency [6] 17 µM | Potency [17] 12 µM

CCCCCCCCCCCCN(CCO)CCO
inactive: activity change, positive = activation [15] -79.7% | Potency [3]
active: Potency [1] 100 µM | Potency [14] 60.9 µM | Potency [2] 48.8 µM | Potency [16] 43.5 µM | Potency [4] 38.7 µM | Potency [5] 54.7 µM | Potency [6] 48.8 µM | Potency [17] 38.7 µM | Potency [18] 54.7 µM | Potency [8] 43.5 µM | Potency [9] 43.5 µM | Potency [10] 24.4 µM | Potency [11] 19.4 µM | Potency [13] 54.7 µM
